An excerpt weighted towards active compounds, which were near 2% of everything screened.
PKA-R1A activ: activates the PKA-R1A holoenzyme complex. activation, % at 11.4 µM. PKA-R1A dissociation, Cy5-IP20 fluorescence polarization; scaled: DMSO 0%, 113 µM cGMP 100%. P00514+P68181. AID 504707. actives 0.083% (n = 340,000);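 active = percent activation above the mean of all tested compounds plus 3 SD, cut at about 19% in these data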;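 also: higher means more PKAc released from R1A so a rise in polarization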
PKA-R2B act: PKA-R2B complex activation; P22694+P31323; PKA-R2B holoenzyme dissociation, Cy5-IP20 fluorescence polarization; R2B truncated from residue 108, S112A mutant; 0% DMSO only, 100% 113 µM cGMP; activation, % at 11.4 µM; actives 0.079% (n = 340,000);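 active = activation above a cutoff set at the mean over all compounds plus 3 SD, cut at about 18% in these data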;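 also: higher means more holoenzyme dissociation and a rise in polarization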
Target sequence (P31323 whole entry, looked up, other chains not shown, the tested form may be a part): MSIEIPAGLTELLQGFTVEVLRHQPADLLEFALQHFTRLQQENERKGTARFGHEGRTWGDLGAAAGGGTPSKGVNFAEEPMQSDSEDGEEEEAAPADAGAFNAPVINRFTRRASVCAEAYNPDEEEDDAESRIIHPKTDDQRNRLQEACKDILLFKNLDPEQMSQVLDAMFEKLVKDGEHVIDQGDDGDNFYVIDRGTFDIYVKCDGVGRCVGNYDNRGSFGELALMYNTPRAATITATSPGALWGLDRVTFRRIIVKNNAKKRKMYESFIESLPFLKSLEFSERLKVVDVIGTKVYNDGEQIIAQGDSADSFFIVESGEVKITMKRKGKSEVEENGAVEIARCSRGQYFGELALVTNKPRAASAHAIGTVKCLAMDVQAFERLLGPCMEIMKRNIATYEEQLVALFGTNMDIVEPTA
MsrA inh: bovine MsrA inhibition; AID 651718; purified bovine MsrA, absorbance read-out; actives 0.75% (n = 360,000); inhibition, % at 15.5 µM; in the data active = inhibition above about 4.5%
bovine MsrA act: bovine methionine sulfoxide reductase A activation. actives 0.3% (n = 360,000). purified bovine MsrA, absorbance read-out. activation, % at 10.6 µM. AID 602163; in the data active = activation above about 7.5%
Mot1-301 SUMO: blocks SUMOylation pathway, rescuing yeast Mot1-301 growth; AID 2716; actives 1% (n = 320,000); growth rescue, % at 18.8 µM; S. cerevisiae Mot1-301 growth rescue, ATP luminescence, 38.5C; percent above DMSO median, 100 means doubled;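 active = every valid replicate shows activation above 250% relative to neutral control wells; inactive = the rest, any valid replicate at or below 250%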
R1A FP artifact: fluorescence polarization artifact in PKA-R1A activator counter-screen; Cy5-IP20 peptide alone, fluorescence polarization artifact counterscreen; activation, % at 11.4 µM; shares compounds with PKA-R1A activ; actives 7% (n = 280);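 active = mean activation over triplicate runs exceeds the adjusted cutoff derived for the parent primary screen, cut at about 19% in these data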;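 also: no PKA protein present so any polarization rise reflects compound interference; higher means stronger polarization artifact and likely false positive in parent screen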
PKA-R1A confirm: PKA-R1A complex activation, confirmation. activation, % at 11.4 µM. Cy5-IP20 fluorescence polarization, PKA-R1A holoenzyme dissociation. shares compounds with PKA-R1A activ. actives 9% (n = 280);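 active = mean activation over replicate wells exceeds the adjusted hit threshold taken from the earlier primary screen, cut at about 20% in these data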
Each line names hits and unclear results; the compound was inactive in the other large screens (follow-up assays come after a bar, where shown).

C[C@@H]1ON(C)[C@H]2C[C@H]3c4cc(-c5cc6ccccc6o5)ccc4CCN3C[C@@H]12	none (no result: PKA-R1A activ, PKA-R2B act, bovine MsrA act, Mot1-301 SUMO)
COc1ccc(C(=O)C[n+]2cccc3cc(C)ccc32)cc1	PKA-R1A activ 19 | R1A FP artifact inactive | PKA-R1A confirm inactive
CC1CCN(C(=O)C(=O)c2cn(CC(=O)N3CCCC3)c3ccccc23)CC1	none
Cc1ccn2c(CN(C)CCn3nc(C)cc3C)c(C(=O)N3CCCCCC3)nc2c1	none
CCN(CC(=O)Nc1ccccc1OC)C(=O)CSCc1ccc(C)cc1	PKA-R1A activ 22 | R1A FP artifact inactive | PKA-R1A confirm inactive
Cc1ccc(S(=O)(=O)NCCn2cnc([N+](=O)[O-])n2)cc1	PKA-R1A activ 21 | R1A FP artifact inactive | PKA-R1A confirm inactive
Cc1cc(Cl)c2oc(C(=O)NCC(C)(C)N3CCOCC3)c(C)c2c1	none
CCN1C(=O)/C(=C/N(C)C)c2ccccc21	PKA-R1A activ 19 | R1A FP artifact inactive | PKA-R1A confirm inactive
Cc1nn(-c2ccccc2)c(N)c1N=Nc1ccc2ccccc2c1	none
CCOC(=O)[C@]12CCCC=C1N(Cc1cccc3ccccc13)C(=O)[C@H](CC(=O)NCCCN1CCCC1=O)C2	none (no result: PKA-R1A activ, PKA-R2B act, Mot1-301 SUMO)
CN(Cc1ccccc1C#N)S(=O)(=O)c1cccs1	none
COc1cccc2cc(-c3nnc(SCC(=O)Nc4cc(C(F)(F)F)ccc4Cl)n3N)oc12	PKA-R1A activ 20 | R1A FP artifact inactive | PKA-R1A confirm inactive
COc1ccc(C(=O)Nc2c3c(nn2-c2ccc(Cl)cc2)CS(=O)(=O)C3)cc1	PKA-R1A activ 20 | R1A FP artifact inactive | PKA-R1A confirm inactive
COc1ccc(C2C(C#N)=C(N)OC(C(C)(C)C)=C2C#N)cc1OC (stereo not given)	PKA-R1A activ 20 | R1A FP artifact inactive | PKA-R1A confirm inactive
CC1CCC2(CC1)NC(=S)N(c1ccccc1)N2 (stereo not given)	PKA-R1A activ 19 | R1A FP artifact inactive | PKA-R1A confirm inactive
C/C(=N\NC(=O)c1ccoc1C)c1ccc(Cl)s1	PKA-R1A activ 20 | R1A FP artifact inactive | PKA-R1A confirm inactive
CCCC1=NN(c2ccc([N+](=O)[O-])cc2)C(=O)/C1=C/N(C)C	PKA-R1A activ 19 | R1A FP artifact inactive | PKA-R1A confirm inactive
COC(=O)c1cc2c(c3c4ccccc4n(S(=O)(=O)c4ccc(C)cc4)c13)C(=O)N(C)C2	none (no result: PKA-R1A activ, PKA-R2B act, bovine MsrA act, Mot1-301 SUMO)
NC(=O)C1CCN(C(=O)C(=O)c2cn(CC(=O)N3CCCC3)c3ccccc23)CC1	PKA-R1A activ 20 | R1A FP artifact inactive | PKA-R1A confirm inactive
Cc1cc(NC(=O)CSCC(=O)OCC(=O)Nc2cc(C)c(C)cc2[N+](=O)[O-])no1	PKA-R1A activ 20 | R1A FP artifact inactive | PKA-R1A confirm inactive
CN(Cc1ccccc1)c1ccc(C(CC(N)=O)NC(=O)c2ccc(Br)cc2)cc1[N+](=O)[O-] (stereo not given)	PKA-R1A activ 25 | R1A FP artifact 19 | PKA-R1A confirm 19
Cn1c(NC(=O)/C=C/c2c(F)cccc2Cl)cc(=O)n(C)c1=O	none (no result: PKA-R1A activ, PKA-R2B act)
O=C(NCc1ccco1)C1CC2CCC1C2 (stereo not given)	PKA-R1A activ 20 | R1A FP artifact inactive | PKA-R1A confirm inactive
CC(C)C[C@@H](NC(=O)OC(C)(C)C)C(=O)N1O[C@]23C=C[C@]14C[C@@H](O)CC[C@]4(C)C2CC[C@]1(C)[C@@H]([C@H](C)/C=C/[C@H](C)C(C)C)CC[C@H]13 (stereo not given in full)	none (no result: PKA-R1A activ, PKA-R2B act, bovine MsrA act, Mot1-301 SUMO)
CC(=O)N1CCN(c2ccc(N3CCN(Cc4ccccc4)[C@H](C)C3)c(C)c2)[C@@H](C)C1	none (no result: PKA-R1A activ, PKA-R2B act, bovine MsrA act, Mot1-301 SUMO)
CCCCCCCCN1C(=O)[C@@H](CC(=O)N2CCCCC2)C[C@@]2(C(=O)OC)C1=C[C@H](C(C)(C)C)O[C@@H]2C	none (no result: PKA-R1A activ, PKA-R2B act, bovine MsrA act, Mot1-301 SUMO)
CC#CC(=O)NC1CCCN(C2Cc3ccccc3C2)C1 (stereo not given)	PKA-R1A activ 19 | R1A FP artifact inactive | PKA-R1A confirm inactive
O=C(COC(=O)C1CC(=O)N(Cc2ccco2)C1)Nc1ccc(F)cc1F (stereo not given)	PKA-R1A activ 20 | R1A FP artifact inactive | PKA-R1A confirm inactive
O=C(NNC(=S)Nc1cccc(Cl)c1)c1ccccc1	PKA-R1A activ 20 | R1A FP artifact inactive | PKA-R1A confirm inactive
COc1ccc2nc(NC(=O)c3cccc(S(=O)(=O)N4CCOCC4)c3)sc2c1	none
C/C(=N/NC(=O)c1cccs1)c1ccc(NC(=O)COc2ccc(Cl)cc2)cc1	PKA-R1A activ 19 | R1A FP artifact inactive | PKA-R1A confirm inactive
CC(=O)c1cccc(N2C(=NC(=O)C3CC3)SC3CS(=O)(=O)CC32)c1 (stereo not given)	none
CCn1cc([N+](=O)[O-])c(C(=O)Nc2c(C)nn(Cc3cccc(F)c3)c2C)n1	PKA-R1A activ 19 | R1A FP artifact inactive | PKA-R1A confirm inactive
COc1ccc(CN(C)CC(=O)NC(=O)NCc2ccccc2)cc1OC	PKA-R1A activ 21 | R1A FP artifact inactive | PKA-R1A confirm inactive
COC(=O)C1=C(C)N(Cc2ccc(C(F)(F)F)cc2)C(=NCc2ccc(C(F)(F)F)cc2)NC1c1ccccc1 (stereo not given)	none (no result: PKA-R1A activ, PKA-R2B act, bovine MsrA act, Mot1-301 SUMO)
CCC(C)(C)n1nnnc1C(c1cc2cccc(C)c2[nH]c1=O)N1CCN(C(=O)c2ccco2)CC1 (stereo not given)	PKA-R1A activ 19 | R1A FP artifact inactive | PKA-R1A confirm inactive
CCCCc1c(-c2ccccc2OC)ncn1Cc1ccc(C(C)(C)C)cc1	none (no result: PKA-R1A activ, PKA-R2B act, bovine MsrA act, Mot1-301 SUMO)
CCOC(=O)CNC(=O)/C=C/c1ccc2c(c1)OCO2	none
COc1ccc(/C=N/NC(=O)c2ccc3c(c2)OCO3)cc1	none
COc1ccc(/C=C2/S/C(=N/S(=O)(=O)Cc3ccccc3)NC2=O)cc1OC	PKA-R1A activ 23 | R1A FP artifact inactive | PKA-R1A confirm inactive
Cc1ccc(C2NC(=O)c3n[nH]c(C(C)C)c32)cc1 (stereo not given)	none (no result: PKA-R1A activ, PKA-R2B act, bovine MsrA act, Mot1-301 SUMO)
C[C@@H]1CN(c2ccc(N3CCNC[C@@H]3C)cc2C#N)C[C@H](C)O1	none (no result: PKA-R1A activ, PKA-R2B act, bovine MsrA act, Mot1-301 SUMO)
COc1cccc(CC(=O)NCC2CCN(C(=O)C(=O)c3cccs3)CC2)c1	none (no result: PKA-R1A activ, PKA-R2B act, bovine MsrA act, Mot1-301 SUMO)
Cc1cccc(NC(=O)c2sc(C)nc2C)c1	PKA-R1A activ 19 | R1A FP artifact inactive | PKA-R1A confirm inactive
CCOC(=O)C1=NNC(C(=O)c2ccc(OC)cc2)C1c1ccccc1 (stereo not given)	PKA-R1A activ 20 | R1A FP artifact inactive | PKA-R1A confirm inactive
COC(=O)N1C[C@H](OCc2cn(-c3cc(Cl)cc(Cl)c3)nn2)[C@H](OCc2cn(-c3cc(Cl)cc(Cl)c3)nn2)C[C@@H]1c1ccccc1Br	none (no result: PKA-R1A activ, PKA-R2B act, bovine MsrA act, Mot1-301 SUMO)
O=c1ccsc2ccccc12	none (no result: PKA-R1A activ, PKA-R2B act, Mot1-301 SUMO)
CC(C)=CC(=O)OCc1cc([N+](=O)[O-])cc2c1OCOC2	none
O=C(NCCc1ccc(Cl)cc1)c1ccc(NC2=NC3CS(=O)(=O)CC3S2)cc1 (stereo not given)	none
CC(=O)N(c1nc2ccccc2s1)N1C(=O)c2ccccc2C1=O	none (no result: PKA-R1A activ, PKA-R2B act, bovine MsrA act, Mot1-301 SUMO)
COc1ccccc1-c1cc(C(=O)Nc2cccnc2)no1	PKA-R1A activ 19 | R1A FP artifact inactive | PKA-R1A confirm inactive

Compound activity deposited in PubChem by several laboratories.
